Source: PubChem BioAssay AID488857 (Sanford-Burnham Center for Chemical Genomics, 2010)
Among all 1,400 compounds or so, about 560 (40%) were called active. So high a share suggests a set chosen from earlier hits. Some of the results follow. Unmarked numbers belong to inactive results.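 The calls were made as follows: active = mean inhibition over duplicate tests at 10 µM above 50%; inactive = the rest.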

Experiment: ASC/caspase-1 reporter retest in S. cerevisiae at one dose, specificity check for NALP1 project (AID 488857)
Details: S. cerevisiae ASC/Caspase-1, beta-galactosidase luminescence, 24 h; at 10 µM; stronger effect = higher value

Row | Compound | inhibition
1 | O=C(/C=C/c1ccccc1)N1CCC(c2ccccc2)C1 (stereo unspecified) | 62.6% (active)
2 | CC1CCC2C(=O)N(c3ccc(C(=O)Oc4cccc5cccnc45)cc3)C(=O)C2C1 (stereo unspecified) | 44.9%
3 | CCOC(=O)C1=Nc2ccccc2C1=[N+]=[N-] | 46%
4 | CCOC(=O)c1c(C)[nH]c(N=Nc2cccc(C)c2)c1C | 46.2%
5 | COC(=O)c1ccc(/C=C(\C#N)C(=O)NC(C)c2ccccc2)cc1 (stereo unspecified) | 43.5%
6 | CCCOc1ccccc1NC(=O)/C=C/C(N)=O | 58% (active)
7 | COC(=O)C(CCSC)NC(=O)Cn1ncc2c(=O)oc3ccccc3c21 (stereo unspecified) | 42%
8 | COc1ccc(OCCCC(=O)NCC(C)C)cc1 | 39.5%
9 | O=C(Nc1cccc(O)c1)c1cc(-c2ccco2)on1 | 79.8% (active)
10 | COc1ccc(/C=N/OC(=O)Nc2ccccc2)cc1[N+](=O)[O-] | 32.5%
11 | Cc1cc(N2CCOCC2)ccc1/C=C\[N+](=O)[O-] | 56.6% (active)
12 | CN(C)c1ccc(N=C/C=C2/N(C)c3ccccc3C2(C)C)cc1 | 56.5% (active)
13 | O=C(N/N=C/c1cccc(F)c1)c1c(O)c2ccccc2[nH]c1=O | 38.5%
14 | OCCCN=c1cc(-c2ccccc2)oc2ccc(Cl)cc12 | 49.8%
15 | O=[N+]([O-])c1ccc(-n2nnnc2-c2ccccc2)cc1 | 19.9%
16 | CC1CN(S(=O)(=O)c2ccc(C(=O)Nc3nc(-c4cc5ccccc5o4)cs3)cc2)CC(C)O1 (stereo unspecified) | 32.9%
17 | COc1ccc(-c2nc(CCNC(=O)c3cccs3)cs2)cc1 | 54.7% (active)
18 | Cc1cccc(C)c1NC(=O)C(Cl)C(=O)c1ccccc1 (stereo unspecified) | 2.6%
19 | Cc1ccc(Sc2nnc(Cc3ccccc3)c3ccccc23)cc1 | 48.1%
20 | Cc1cccc(C)c1OCC(=O)Nn1c(=O)[nH]c2ccccc2c1=O | 34.9%
21 | O=[N+]([O-])c1ccc(/C=N/NS(=O)(=O)c2ccc(Cl)cc2)o1 | 23.6%
22 | O=C(CN1CCN(c2ccccc2)CC1)Nc1ccc2c(c1)CCC2 | 21.1%

Row | Compound | inhibition
23 | COC(=O)N/N=C/c1ccc(-c2cccc(Cl)c2)o1 | 80.9% (active)
24 | CCc1ccc(OCC(=O)Nc2ccc(CN3CCCCC3)cc2)cc1 | 55.1% (active)
25 | Cc1ccc(N2C(=O)CC(Sc3ccccc3C(=O)O)C2=O)cc1 (stereo unspecified) | 26.1%
26 | CCOc1oc(-c2ccc(OC)cc2)nc1C(F)(F)F | 40.6%
27 | Cc1[nH]n(-c2ccccc2)c(=O)c1C(C[N+](=O)[O-])c1ccc(Br)cc1 (stereo unspecified) | 79% (active)
28 | CCOC(=O)C[N+](CC)(CC)CC#Cc1ccccc1 | 5.45%
29 | COc1ccc(-c2cc(-c3cc(OC)ccc3O)[nH]n2)cc1 | 57.5% (active)
30 | CSc1nnc(-c2cc3c(s2)-c2ccccc2CC3)o1 | 46.8%
31 | CC12CCC(C(=O)O)(C/C1=N\O)C2(C)C (stereo unspecified) | 21%
32 | COC1=C(Nc2ccc(O)cc2)C(=O)c2ccccc2C1=O | 40.2%
33 | COc1ccc(Cc2nnc(SC)[nH]c2=O)cc1 | 20.1%
34 | CCN1CCN(C(=S)Nc2ccc(Cl)c(Cl)c2)CC1 | 22.7%
35 | CCCCC(CC(O)COCCC)c1n[nH]c(=S)n1-c1ccccc1 (stereo unspecified) | 42%
36 | O=C(Oc1ccc(/C=N/NC(=O)c2ccccc2O)cc1)c1ccccc1 | 34.4%
37 | CCCSc1nnc(C(C)C)n1N | 26.2%
38 | CCn1c(N2CCN(C(=O)C34CC5CC(CC(C5)C3)C4)CC2)nc2ccccc21 | 54.5% (active)
39 | N/C(Cc1cccs1)=N\OC(=O)COc1ccccc1Cl | 59.1% (active)
40 | O=C(COc1ccc(CO)cc1Cl)Nc1ccc(F)cc1 | 38.2%
41 | Cc1cc(NC(=O)/C=C/c2ccccc2Cl)no1 | 51.1% (active)
42 | CCOC(=O)C(=Cc1cc(=O)c(OC)co1)C(=O)OCC | 85.2% (active)
43 | CC(C)Oc1ccc2c(=O)c(-c3ccccc3)coc2c1 | 73.6% (active)
44 | COc1ccc(/C=C(/C(=O)c2cccs2)N2C=CC=CC2=C(C#N)C#N)cc1 | 51.5% (active)

Row | Compound | inhibition
45 | Cn1c(/C(C#N)=C/C2CC=CCC2)nc2ccccc21 (stereo unspecified) | 45.5%
46 | Cc1cccc(N2C(=O)CC(Sc3ccccc3C(=O)O)C2=O)c1 (stereo unspecified) | 49.3%
47 | COc1ccc2cc(/C=N/O)c(Cl)nc2c1 | 55% (active)
48 | N#CC(C#N)=c1ccc2c(c1)N1C3=C(CCCC3)CC3CCCCC31N=2 (stereo unspecified) | 8.35%
49 | CCc1ccc(S(=O)(=O)/N=C2/C=C(Sc3ncn[nH]3)C(=O)c3ccccc32)cc1 | 96% (active)
50 | COc1ccc(CNCC(O)(c2ccccc2)c2ccc(Cl)cc2)cc1 (stereo unspecified) | 60% (active)
51 | C/C(=N/N=C1\SCC(=O)N1c1ccccc1)c1ccc(C)cc1 | 39.4%
52 | COc1ccc(/C=C2\SC(N3CCc4ccccc4C3)=NC2=O)cc1 | 76.5% (active)
53 | CN(C)c1nc(N)nc(CSc2nnnn2-c2ccc(C(=O)O)cc2)n1 | 18.2%
54 | COc1ccc(CNCCC(c2ccc(F)cc2)c2ccc(OC)cc2)cc1 (stereo unspecified) | 61.4% (active)
55 | O=C1CC(c2ccccc2Cl)CC(O)=C1C=Nc1ccccc1 (stereo unspecified) | 61.9% (active)
56 | COc1ccc(C(=O)O/N=C(\N)Cc2ccc(Cl)cc2Cl)cc1OC | 72.4% (active)
57 | NC(=O)C1(N2CCCCC2)CCN(Cc2nc(-c3cccs3)no2)CC1 | 24.1%
58 | Cc1cc(C)cc(-n2nnc(C(=O)NCc3ccccc3)c2N)c1 | 53.6% (active)
59 | CCCCCOc1ccc(Br)cc1CSC(=N)N | 59% (active)
60 | Cc1ccccc1N(CC(=O)N/N=C/c1ccccc1Cl)C(=O)c1ccccc1 | 35.8%
61 | CCOC(=O)CSc1nnc(-c2ccccc2)c(=O)[nH]1 | 45%
62 | CC1CCN(c2nc(CN3CCCCC3)nc3scc(-c4ccccc4)c23)CC1 | 65.8% (active)
63 | COc1ccc(/C=N/NC(=O)c2csc(-n3nc(C)cc3C(F)(F)F)n2)cc1 | 36.5%
64 | Cc1nc(/N=C(\N)NC(=O)N2c3ccccc3Sc3ccccc32)nc2ccccc12 | 53.6% (active)
65 | CCOC(=O)N1CCN(c2c(NCCOC)c(=O)c2=O)CC1 | 32.5%
66 | CCc1ccc(OCCCC(=O)Nc2cccc(C(=O)O)c2)cc1 | 39.6%
